This is part of a sample that, as a whole, favours compounds with a hit. Of some 79,000 tested, about 15% had one in any assay. A number with no mark means an inactive call. Active and inactive are the calls of the source. No stated cut-off is given here; in the data, active means growth inhibition above about 70%; inactive means the rest.
Columns and labels:
[1] = NCI Yeast Anticancer Drug Screen. Data for the rad50 strain (AID 155);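 further: 0% = growth of vehicle-only cultures of the same strain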; settings: S. cerevisiae rad50 strain growth inhibition, stronger effect = higher value
Outline: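 Compounds were tested on a yeast strain with an engineered DNA damage repair alteration; the reported value is growth inhibition normalised to vehicle treatment.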

[2] = NCI Yeast Anticancer Drug Screen. Data for the mec2-1 strain (AID 157); settings: S. cerevisiae mec2-1 strain, stronger effect = higher value
Outline: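 Vehicle-treated cultures served as reference for growth inhibition of compound-exposed mec2-1 yeast.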

[3] = NCI Yeast Anticancer Drug Screen. Data for the sgs1 mgt1 strain (AID 161);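 further: 0% = growth of cultures given vehicle only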; settings: S. cerevisiae sgs1 mgt1 strain, stronger effect = higher value
Outline: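 Inhibition of yeast growth, normalised to vehicle-treated controls, is reported for a strain bearing genetic alterations in DNA damage repair.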

[4] = NCI Yeast Anticancer Drug Screen. Data for the cln2 rad14 strain (AID 165);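 further: 0% = growth equal to vehicle treated cultures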; settings: S. cerevisiae cln2 rad14 strain, stronger effect = higher value
Outline: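 Each compound was tested on cln2 rad14 yeast. Inhibition of growth was calculated against vehicle-exposed controls.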

[5] = NCI Yeast Anticancer Drug Screen. Data for the bub3 strain (AID 167); settings: S. cerevisiae bub3 mutant strain, stronger effect = higher value
Outline: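 Growth of a checkpoint-deficient yeast mutant is measured after compound exposure. Values represent inhibition relative to vehicle.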

[6] = NCI Yeast Anticancer Drug Screen. Data for the mlh1 rad18 strain (AID 175); settings: S. cerevisiae mlh1 rad18 strain growth inhibition, stronger effect = higher value
Outline: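 Vehicle-treated cultures served as the reference for growth inhibition in a yeast strain carrying DNA damage repair alterations exposed to each compound.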

[7] = at 5.0 µM (retest, dose inferred, filed as 0.5)
[8] = at 50.0 µM (retest, dose inferred, filed as 5.0)

Compound | growth inhibition [1, 7] | growth inhibition [1, 8] | growth inhibition ([1]; at 50.0 µM) | growth inhibition [2, 7] | growth inhibition [2, 8] | growth inhibition ([2]; at 50.0 µM) | growth inhibition [3, 7] | growth inhibition [3, 8] | growth inhibition ([3]; at 50.0 µM) | growth inhibition [4, 7] | growth inhibition [4, 8] | growth inhibition ([4]; at 50.0 µM) | growth inhibition [5, 7] | growth inhibition [5, 8] | growth inhibition ([5]; at 50.0 µM) | growth inhibition [6, 7] | growth inhibition [6, 8] | growth inhibition ([6]; at 50.0 µM)
COc1ccccc1NC(=O)CC(=O)N1N=C(c2ccccc2)C(N=Nc2ccc(Cl)cc2)C1=O (configuration not stated) | 20% | 20% | -5.1% | 21% | 21% | 0.6% | 25% | 25% | -2% | 12% | 12% | -41.2% | 15% | 15% | 1% | 6% | 6% | -8.05%
CC(=O)OC1CCC(C(C)(C)C)C(C)C1 (configuration not stated) | 3% | 43% | 11.4% | 5% | 70% (active) | 45.5% | 6% | 42% | 43.4% | 2% | 68% | 9.55% | -4% | 67% | 32.9% | 3% | 47% | 29.5%
CC(=O)C1C(=O)C=C(C)OC1=O (configuration not stated) | 4% | 21% | 40.5% | 8% | 18% | 29.1% | 1% | 18% | -0.75% | 7% | 13% | 3.7% | 0% | 2% | 28.9% | 4% | 23% | 70.7% (active)
CC(=O)NC1CCCCC1c1ccc(C2CCCCC2NC(C)=O)cc1 (configuration not stated) | -8% | 3% | -11.9% | -8% | 9% | -9.3% | -4% | 19% | 5.3% | -69% | -6% | 66.8% | -4% | 1% | -2.45% | 3% | 3% | 1.9%
Cc1ccc(O)c(C(C)(C)c2ccccc2)c1 | -8% | 77% (active) | 99.5% (active) | -5% | 94% (active) | 99.8% (active) | -9% | 43% | 99.7% (active) | -6% | 90% (active) | 98.7% (active) | -49% | 95% (active) | 99.5% (active) | -10% | 94% (active) | 99.3% (active)
Clc1ncccc1-n1cccc1/C=N\N=C/c1cccn1-c1cccnc1Cl | 5% | 98% (active) | 7.25% | 5% | 98% (active) | 6.3% | 8% | 94% (active) | -10.6% | 4% | 93% (active) | 30.4% | 6% | 97% (active) | -4.95% | -1% | 99% (active) | 21.7%
CS(=O)(=O)N\N=C1/C=C\C(=N/NS(C)(=O)=O)CCc2ccc(cc2)CC1 | -1% | 77% (active) | 86.3% (active) | 7% | 96% (active) | 88.8% (active) | -34% | 92% (active) | 93.3% (active) | -1% | 19% | 39.6% | -4% | 92% (active) | 90% (active) | 5% | 95% (active) | 94.5% (active)
COc1cc2cnc(-c3ccccc3)cc2cc1OC | 14% | 71% (active) | 43.5% | 11% | 76% (active) | 17.6% | 5% | 63% | 13.9% | -15% | 99% (active) | 26.9% | 48% | 99% (active) | 81.3% (active) | 13% | 86% (active) | 19.2%
CC(C)COP(=O)(OCC(C)C)C(NS(=O)(=O)c1ccccc1)(C(F)(F)F)C(F)(F)F | 4% | 11% | 63.5% | -12% | -2% | 82.7% (active) | 7% | -5% | -2.35% | 27% | 42% | 6.85% | -6% | 8% | -3.8% | 0% | 3% | 90.2% (active)

From PubChem BioAssay (NCI)
